The source made the active and inactive calls. Unless noted, the rule behind the calls is not given here.
Tests used:
[1] = resazurin metabolic signal in HepG2 cells – cell-based, resazurin fluorescence, 24 h, PK04 Diversity Set, profiling panel (AID 1172); details: HepG2 viability, higher = more signal; note: test concentration not given here
[2] = budding yeast growth changes without added modifier – OD600, strain BY4716, 24 h, basal condition, primary screen (AID 1173); details: S. cerevisiae BY4716 growth, OD600, 24 h; higher = more signal, called active from +8 up or from −8 down
[3] = viability profiling in MM1S myeloma cells – cell-based, resazurin fluorescence, basal, 24 h, PK04 Diversity Set, profiling panel (AID 1174); details: higher = more signal, called active from +8 up or from −8 down;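 note: MM1S multiple myeloma cell line; test concentration not given here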
[4] = target: Dihydroorotate dehydrogenase (quinone), mitochondrial (Plasmodium falciparum (isolate 3D7)) (UniProt Q08210); assay: inhibition of P. falciparum DHODH – biochemical, C-terminal His tag, absorbance 600 nm, primary screen (AID 1175); details: PfDHODH enzyme, DCIP absorbance 600 nm; higher = more signal, called active from +8 up or from −8 down;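 note: recombinant parasite enzyme with a five histidine tag at its C terminus; test concentration not given here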
Chain of Dihydroorotate dehydrogenase (quinone), mitochondrial (Plasmodium falciparum (isolate 3D7)) (Q08210 whole entry, looked up): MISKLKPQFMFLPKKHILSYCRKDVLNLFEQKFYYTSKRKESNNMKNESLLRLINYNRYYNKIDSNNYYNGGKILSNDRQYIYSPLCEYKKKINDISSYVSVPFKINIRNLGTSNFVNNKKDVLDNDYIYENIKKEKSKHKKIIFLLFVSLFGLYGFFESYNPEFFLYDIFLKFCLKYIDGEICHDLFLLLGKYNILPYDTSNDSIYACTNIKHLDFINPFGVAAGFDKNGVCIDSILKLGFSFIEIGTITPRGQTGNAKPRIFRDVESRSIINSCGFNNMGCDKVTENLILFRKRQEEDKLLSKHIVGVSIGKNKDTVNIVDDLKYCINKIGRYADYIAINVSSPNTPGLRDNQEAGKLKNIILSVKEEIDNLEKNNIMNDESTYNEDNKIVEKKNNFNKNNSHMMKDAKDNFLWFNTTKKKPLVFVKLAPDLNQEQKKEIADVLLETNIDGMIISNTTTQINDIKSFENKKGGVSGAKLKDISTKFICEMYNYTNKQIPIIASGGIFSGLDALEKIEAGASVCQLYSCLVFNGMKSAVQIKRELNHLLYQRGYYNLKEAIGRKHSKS

[5] = inhibition of PAO1 biofilm formation – strain PAO1, LB-PBS medium, absorbance 600 nm, primary screen (AID 1176); note: test concentration not given here; details: P. aeruginosa PAO1 growth/biofilm, A600, 12 h; higher = more signal
[6] = growth modulation of vineyard yeast isolate – strain RM11-1a, OD600, basal, 24 h, primary screen (AID 1177);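 note: cultures grown under basal conditions with no added stressor; test concentration not given here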; details: S. cerevisiae RM11-1a growth, OD600, 24 h; higher = more signal, called active from +8 up or from −8 down
[7] = growth of efflux-deficient E. coli DRC39 – strain DRC39, OD650, 24 h, E. coli filamentation inducers, primary screen (AID 1178);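 note: growth measured as culture turbidity by optical density at 650 nm; test concentration not given here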; details: E. coli DRC39 acrAB, higher = more signal, called active from +8 up or from −8 down
[8] = growth of efflux-deficient E. coli DRC39 – strain DRC39, OD650, 48 h, E. coli filamentation inducers, primary screen (AID 1179);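 note: screen aims at cell division blockers that make cells filament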; details: E. coli DRC39 delta-acrAB growth, higher = more signal, called active from +8 up or from −8 down
[9] = viability profiling in RPMI8226 myeloma cells – cell-based, resazurin fluorescence, basal, 24 h, PK04 Diversity Set, profiling panel (AID 1180); details: higher = more signal;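 note: RPMI8826 multiple myeloma cell line at 5000 cells per well; test concentration not given here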
[10] = target: E3 ubiquitin-protein ligase XIAP (Homo sapiens) (UniProt P98170); assay: small molecules binding XIAP protein – biophysical, small-molecule microarray, fluorescence 635 nm, primary screen (AID 1181); details: higher = more signal;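 note: score merges 667 nm emission and signal to noise over triplicate slides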
Chain of E3 ubiquitin-protein ligase XIAP (Homo sapiens) (P98170 whole entry, looked up): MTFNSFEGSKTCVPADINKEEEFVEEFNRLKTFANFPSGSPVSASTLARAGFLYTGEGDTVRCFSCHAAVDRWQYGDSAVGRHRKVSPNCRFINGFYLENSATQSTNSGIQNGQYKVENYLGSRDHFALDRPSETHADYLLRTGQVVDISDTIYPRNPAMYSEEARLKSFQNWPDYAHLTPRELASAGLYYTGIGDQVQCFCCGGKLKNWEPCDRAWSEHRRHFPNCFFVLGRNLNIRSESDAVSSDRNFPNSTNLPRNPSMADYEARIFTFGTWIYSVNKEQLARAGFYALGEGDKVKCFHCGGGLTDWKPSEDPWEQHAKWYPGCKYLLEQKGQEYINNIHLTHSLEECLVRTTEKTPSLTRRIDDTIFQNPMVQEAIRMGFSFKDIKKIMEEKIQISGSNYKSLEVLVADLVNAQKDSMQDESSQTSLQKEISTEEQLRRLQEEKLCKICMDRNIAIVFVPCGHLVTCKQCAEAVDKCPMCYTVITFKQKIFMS

Row | SMILES | z-score [1] | z-score [2] | z-score [3] | composite z-score [4] | z-score [5] | z-score [6] | z-score [7] | z-score [8] | z-score [9] | composite z-score [10]
1 | COC(=O)c1ccc(OC)c(/C=C\CC(OC(=O)c2ccncc2)c2ccccc2)c1 (stereo not given) | 0.887 | -2.06 (inactive) | 0.514 (inactive) | -6.33 (inactive) | 0.792 (inactive) | -2.69 (inactive) | 2.57 (inactive) | 1.49 (inactive) | 0.525 | 0.0774
2 | O=C1NC(=O)C2C1C=CC(C(O)C1CCCCC1)N2Nc1ccccn1 (stereo not given) | -0.864 | 0.876 (inactive) | -1.27 (inactive) | 0.583 (inactive) | 2.68 (inactive) | 0.209 (inactive) | -1.02 (inactive) | -0.286 (inactive) | -1.33 | -0.0663
3 | C=C(CC1([C@@H](NP(=O)(c2ccccc2)c2ccccc2)[C@H]2C[C@@H]2CCCC)CC1)c1cccc(OC)c1 | 2.56 | 2.17 (inactive) | 1.08 (inactive) | -0.0873 (inactive) | 0.0944 (inactive) | 1.61 (inactive) | -0.283 (inactive) | -0.216 (inactive) | 3.23 | 0.219
4 | O=C1C2C=CC(C(O)C3CCCCC3)N(Nc3ccccc3F)C2C(=O)N1c1ccccc1 (stereo not given) | -1.87 | -0.701 (inactive) | -0.631 (inactive) | -0.572 (inactive) | 0.931 (inactive) | -0.375 (inactive) | 0.221 (inactive) | -0.1 (inactive) | -0.14 | -0.235
5 | COc1cccc(C)c1NC(=O)O[C@H]1[C@H](OC(=O)Nc2ccccc2-c2ccccc2)[C@@H](OC(=O)Nc2ccccc2-c2ccccc2)[C@@H](OC)O[C@@H]1CO | -2.77 | 2.22 (inactive) | -3.21 (inactive) | 1.24 (inactive) | 1.23 (inactive) | 4.5 (inactive) | -0.349 (inactive) | -0.846 (inactive) | -2.61 | 0.268
6 | C[C@]1(C(=O)O)c2ccccc2C(=O)N(Cc2cc(C(F)(F)F)cc(C(F)(F)F)c2)[C@H]1c1ccc(CO)cc1 | 0.341 | 0.0491 (inactive) | 0.385 (inactive) | -0.979 (inactive) | -0.0528 (inactive) | -0.161 (inactive) | -0.124 (inactive) | -0.515 (inactive) | 0.306 | -0.173
7 | COC(=O)c1c2oc(c1C(=O)OC)C(=O)N[C@H](Cc1ccccc1)Cn1cc(nn1)C1(CCCCC1)NC(=O)N[C@H](CO)CC2 | 0.483 | -2.6 (inactive) | 0.247 (inactive) | -0.174 (inactive) | 0.772 (inactive) | 0.0801 (inactive) | -0.051 (inactive) | 0.565 (inactive) | 0.245 | -0.113
8 | COc1ccc(CCNC(=O)[C@@H]2c3ccccc3C(=O)N(C(C)C)[C@H]2c2ccc(CO)cc2)cc1 | 0.862 | -0.313 (inactive) | 1.35 (inactive) | 0.261 (inactive) | -0.935 (inactive) | 0.326 (inactive) | 0.364 (inactive) | 0.246 (inactive) | 1.53 | -0.178
9 | C=CCNC(=O)[C@H]1[C@@H]2C(=O)O[C@@H](c3ccccc3)[C@@H](c3ccccc3)N2[C@@H](c2ccc(O)cc2)[C@]12C(=O)N(C(=O)OCCOC)c1ccc(C#Cc3ccc(OC)cc3)cc12 | 0.267 | 0.469 (inactive) | -0.466 (inactive) | -0.208 (inactive) | 0.485 (inactive) | 0.539 (inactive) | -1.2 (inactive) | -0.844 (inactive) | -0.772 | -0.0427
10 | [N-]=[N+]=NCc1ccccc1[C@H]1OC(c2ccc(OCCCO)cc2)=N[C@@]1(CCS(=O)(=O)c1ccccc1)C(=O)NCCN1CCOCC1 | -0.152 | 0.256 (inactive) | 0.285 (inactive) | 0.12 (inactive) | 1.13 (inactive) | -0.199 (inactive) | -0.178 (inactive) | -0.35 (inactive) | 0.548 | -0.115
11 | COC(=O)C(CC#Cc1ccc2c(c1)[C@]1(C(=O)N2)[C@H](C(=O)N2CCCCCCC2)[C@H]2C(=O)O[C@H](c3ccccc3)[C@H](c3ccccc3)N2[C@@H]1c1ccc(OCCO)cc1)C(=O)OC | 0.883 | 1.43 (inactive) | 0.229 (inactive) | -1.22 (inactive) | 2.05 (inactive) | 0.415 (inactive) | 0.0679 (inactive) | -0.878 (inactive) | 0.0283 | 2.59
12 | CC1C2C(CCCO)=CC(C3C(=O)N(C(N)=O)C(=O)C23)N1Cc1cccc(OC(F)(F)F)c1 (stereo not given) | 0.0337 | -0.837 (inactive) | -0.402 (inactive) | -0.766 (inactive) | 0.437 (inactive) | -0.369 (inactive) | 0.0299 (inactive) | -0.114 (inactive) | -0.907 | -0.199
13 | CCCC[C@@H](O)C1=C(C)Cn2c(=O)n(-c3ccccc3)c(=O)n2[C@H]1CO | -0.256 | -1.82 (inactive) | -0.0268 (inactive) | -1.06 (inactive) | 0.413 (inactive) | -1.88 (inactive) | 0.514 (inactive) | 0.715 (inactive) | -0.0486 | -0.249
14 | COCCOC(=O)N1C(=O)[C@@]2(c3ccccc31)[C@H](C(=O)Nc1nc3ccccc3s1)[C@H]1C(=O)O[C@H](c3ccccc3)[C@H](c3ccccc3)N1[C@@H]2c1ccccc1OCCO | -0.49 | 2.38 (inactive) | -0.304 (inactive) | 1.38 (inactive) | 2.9 (inactive) | 2.25 (inactive) | 0.0795 (inactive) | -0.315 (inactive) | -0.236 | 0.0245
15 | CCCCCCc1nc(Cc2cc(OC)c(OC)c(OC)c2)c(C)c2c1[Si](C(C)C)(C(C)C)OC2 | -0.422 | -0.944 (inactive) | 0.328 (inactive) | -3.29 (inactive) | 0.055 (inactive) | -0.599 (inactive) | 1.4 (inactive) | 0.707 (inactive) | 0.556 | 0.146
16 | CCOC(=O)C[C@H]1[C@H](OC(=O)Cc2ccc3c(c2)OCO3)[C@@H](NC(=O)CC(C)C)c2cc(OCCCO)ccc2N1C(=O)c1ccc2ccccc2n1 | 0.0081 | -1.8 (inactive) | -0.0432 (inactive) | -1.94 (inactive) | -1.53 (inactive) | -0.0738 (inactive) | 0.57 (inactive) | -0.0185 (inactive) | -0.255 | 0.514
17 | O=C1C2C=CC(C(O)C(c3ccccc3)c3ccccc3)N(Nc3ccccc3F)C2C(=O)N1c1ccccc1 (stereo not given) | -0.353 | -0.704 (inactive) | -0.813 (inactive) | 1.68 (inactive) | 0.34 (inactive) | 1.52 (inactive) | -0.872 (inactive) | -0.82 (inactive) | -1.32 | 0.0617
18 | COc1cc(Cc2cc3c(c(CCc4ccccc4)n2)[Si](C(C)C)(C(C)C)O[C@H]3c2ccccc2)cc(OC)c1OC | -0.877 | -17.2 (active) | -0.489 (inactive) | -0.435 (inactive) | 0.113 (inactive) | -0.234 (inactive) | -0.264 (inactive) | -0.65 (inactive) | -0.163 | 0.355
19 | [N-]=[N+]=Nc1ccccc1C[C@]1(C(N)=O)COC(c2ccc(OCCCO)cc2)=N1 | 0.978 | -0.0745 (inactive) | 0.157 (inactive) | -0.265 (inactive) | 0.398 (inactive) | -0.762 (inactive) | 0.578 (inactive) | -0.364 (inactive) | 0.177 | 0.396
20 | CC1CC/C=C\[C@H]2OC34C=CCN(CCN5CCOCC5)C(=O)[C@H]3N(C(CO)C(C)C)C(=O)[C@@H]4C2C(=O)O1 (stereo not given in full) | -0.137 | 0.183 (inactive) | -0.885 (inactive) | -3.11 (inactive) | -0.869 (inactive) | -0.459 (inactive) | 0.332 (inactive) | 0.365 (inactive) | -0.465 | -0.0172
21 | C=C(CCCC)/C(=C/C[C@@H](OC(C)=O)c1cccc(OCCO)c1)c1cc(C(=O)OC)ccc1OC | 0.978 | 1.12 (inactive) | 0.0348 (inactive) | -0.943 (inactive) | 0.0599 (inactive) | 0.523 (inactive) | 0.508 (inactive) | 0.583 (inactive) | 0.1 | -0.0447
22 | COc1ccc([Si](C)(C)[C@H]2[C@H](CC(=O)N(CCO)Cc3ccccc3)O[C@@]3(C(=O)N(c4ccccc4)c4ccccc43)[C@@H]2C)cc1 | -4.7 | 0.148 (inactive) | -8.42 (active) | 0.531 (inactive) | 0.838 (inactive) | 0.29 (inactive) | 0.997 (inactive) | -0.0322 (inactive) | -6.25 | 0.226
23 | O=C1C2C=CC(C(O)C3CC=CCC3)N(Nc3ccc([N+](=O)[O-])cc3)C2C(=O)N1c1ccccc1 (stereo not given) | -0.681 | -0.541 (inactive) | -0.428 (inactive) | 0.354 (inactive) | 1.29 (inactive) | -0.0935 (inactive) | -0.544 (inactive) | -0.861 (inactive) | -0.617 | 0.26
24 | O=C1N(Cc2ccccc2)c2ccccc2C[C@@]12N=C(c1ccc(OCCCO)cc1)O[C@H]2c1ccccc1 | -0.449 | -1.21 (inactive) | -2.11 (inactive) | 0.318 (inactive) | 2.26 (inactive) | 1.18 (inactive) | 0.0946 (inactive) | -0.928 (inactive) | -1.69 | 0.0918
25 | CCCCN1CC=CC23O[C@@H]4/C=C\CCCOC(=O)C4[C@H]2C(=O)N(CCCCCCO)[C@@H]3C1=O (stereo not given in full) | 0.646 | -0.556 (inactive) | 1.21 (inactive) | -1.97 (inactive) | 0.454 (inactive) | -0.874 (inactive) | 0.564 (inactive) | 0.924 (inactive) | 0.983 | -0.159
26 | COC(=O)Cn1c(C(=O)N(C)C)cc2c1C[C@H]1CN(C(=O)c3ccccc3)[C@@](Cc3ccccc3)(C(=O)OC)[C@@H]21 | 0.971 | 0.282 (inactive) | 0.52 (inactive) | -0.777 (inactive) | -0.747 (inactive) | -0.161 (inactive) | 0.304 (inactive) | -1.15 (inactive) | 1.09 | 0.343
